# Assay results taken from PubChem BioAssay.
# “And” between values parts separate entries of the source, which are not always exact repeats. Identical values can stand only once. Records with an inconclusive call do not appear. The source made the active and inactive calls. Unless noted, no stated cut-off is given here; in the data, active means inhibition above about 80%; inactive means the rest.
# Legend:
# [1] = growth inhibition of DIPG glioma cells, dose response, cell-based, SU-DIPG-XVII, MIPE5.0, CellTiter-Glo, qHTS (AID 1347060; cut-off not given, nearly all actives have AC50 up to about 26 µM;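 further: cells exposed to compound for 48 hours before viability readout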); settings: SU-DIPG-XVII viability, CellTiter-Glo ATP luminescence
# [2] = growth inhibition of DIPG glioma cells, dose response, cell-based, JHH-DIPG-1, MIPE4.0, CellTiter-Glo, qHTS (AID 1347062; cut-off not given, nearly all actives have AC50 up to about 27 µM;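 further: cells exposed to compound for two days before readout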); settings: JHH-DIPG-1 viability, CellTiter-Glo ATP luminescence
# [3] = growth inhibition of DIPG glioma cells, dose response, cell-based, SU-DIPG-IV, MIPE4.0, CellTiter-Glo, qHTS (AID 1347063; cut-off not given, nearly all actives have AC50 up to about 30 µM;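 further: compound exposure lasted 48 hours before the viability readout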); settings: SU-DIPG-IV viability, CellTiter-Glo ATP luminescence
# [4] = growth inhibition of DIPG glioma cells, dose response, cell-based, SU-DIPG-XIII, MIPE5.0, CellTiter-Glo, qHTS (AID 1347064; cut-off not given, nearly all actives have AC50 up to about 23 µM;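 further: cells exposed to compound for 48 hours before the viability read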); settings: SU-DIPG-XIII viability, CellTiter-Glo ATP luminescence
# [5] = viability loss in pontine glioma line – cell-based, SU-DIPG-XXV, MIPE5.0, CellTiter-Glo, qHTS, dose response (AID 1347065; cut-off not given, nearly all actives have AC50 up to about 26 µM;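 further: cells exposed to compound for 48 hours before ATP readout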); settings: CellTiter-Glo ATP luminescence
# [6] = JHH-DIPG-1 glioma cell viability, MIPE5.0 library, CellTiter-Glo luminescence, qHTS (AID 1347067; cut-off not given, nearly all actives have AC50 up to about 26 µM;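 further: cells exposed to compound for 48 hours before readout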); settings: JHH-DIPG-1 glioma viability, CellTiter-Glo ATP luminescence
# [7] = sensitizers of A549 cells to miR-34 induction, primary screen, imaging, A549 dox-inducible miR-34, nuclei and caspase counts (AID 1347080;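 active means compounds whose cell count with miR-34 switched on is under 0.7 times the count with it off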); settings: A549 miR-34 inducible, Hoechst nuclei count, 48 h
# [8] = survival rescue of mitochondrial mutant cells in low glucose, primary screen, MELAS cybrids, Rieske KO mouse fibroblasts, CellTiter-Glo (AID 1508586;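 active means mean z-score across replicates of 1.96 or higher in either the MELAS or the Rieske mutant cell line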;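 further: z relative to plate mean and SD of compound and empty wells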)
# [9] = LFS_MB_P medulloblastoma growth inhibition, cell-based, chromothripsis tumors, cisplatin or BGB combos (AID 1671449); settings: LFS_MB_P medulloblastoma cells;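 further: cells exposed for 96 hours; 0% = vehicle DMSO and 100% = killing by high DMSO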
# [10] = HDN33 neuroblastoma growth inhibition, cell-based, chromothripsis tumors, cisplatin or BGB combos (AID 1671450); settings: HDN33 neuroblastoma cells, stronger effect = higher value;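 further: cells exposed to compound for four days; 0% = vehicle DMSO and 100% = cell killing by high DMSO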
# [11] = ICB984 medulloblastoma cell growth inhibition, synergistic combos for chromothripsis tumors, cisplatin or BGB combos (AID 1671451; call rule not given here;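 further: cells exposed for 96 hours before readout; 0% = vehicle DMSO and 100% = killing by high DMSO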); settings: ICB984 medulloblastoma cells, drug combinations, stronger effect = higher value
# [12] = HTB85 osteosarcoma cell growth inhibition, synergistic combos for chromothripsis tumors, BGB or cisplatin IC20 combos (AID 1671453); settings: HTB85 osteosarcoma cells, drug combinations, stronger effect = higher value;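 further: cells exposed for 96 hours before readout; 0% = vehicle DMSO and 100% = high DMSO killing control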
# [13] = MDA-MB-436 breast carcinoma cell growth inhibition, synergistic combos for chromothripsis tumors, BGB or cisplatin combos (AID 1671458; call rule not given here;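 further: cells exposed for 96 hours; 0% = vehicle DMSO and 100% = killing by high DMSO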); settings: MDA-MB-436 breast carcinoma growth inhibition, drug combinations, stronger effect = higher value
# [14] = growth inhibition of BT084 medulloblastoma cells, cell-based, ICGC_MB145, cisplatin and BGB IC40 combos (AID 1671461); settings: drug combinations, stronger effect = higher value;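 further: cells exposed to drugs for 96 hours; 0% = vehicle DMSO and 100% = high DMSO full killing control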
# [15] = growth inhibition of RCMB18 medulloblastoma cells, cell-based, cisplatin and BGB IC40 combos (AID 1671462); settings: stronger effect = higher value;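 further: cells exposed to compound for four days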
structure (smiles),measurement,setting,value
CN(C)c1ccc(C(=O)NCCCCCCC(=O)NO)cc1,AC50,[1],1480 nM (active)
same,AC50,[2],743 nM (active)
same,AC50,[3],1050 nM (active)
same,AC50,[4],934 nM (active)
same,AC50,[5],934 nM (active)
same,AC50,[6],1180 nM (active)
same,fold change,"[7]; stronger effect = lower value, cell number ratio, induced over uninduced",0.925 (inactive) and 1.16 (inactive)
same,fold change,[7]; measured here: relative caspase fold change +Dox/-Dox,1.2 and 1.01
same,cell count,"[7]; measured here: total cells with miR-34 induction, stronger effect = lower value",3030 and 2210
same,cell count,[7]; measured here: total cells without miR-34 induction,3270 and 1910
same,z-score,"[8]; MELAS cybrid survival, CellTiter-Glo 48 h, stronger effect = higher value",1.18 (inactive)
same,z-score,"[8]; Rieske KO mouse fibroblast survival, CellTiter-Glo 72 h",0.973
same,inhibition,"[9]; at 0.5 µM, stronger effect = higher value",-18.1% (inactive)
same,inhibition,"[9]; measured here: combination with BGB IC20, at 0.005 µM",-25.6%
same,inhibition,"[9]; measured here: combination with BGB IC40, at 0.005 µM",-22.1%
same,inhibition,"[9]; measured here: combination with BGB IC40, at 0.05 µM",-25.8%
same,inhibition,"[9]; measured here: combination with cisplatin, at 0.5 µM, stronger effect = higher value",-23.5%
same,inhibition,"[9]; measured here: combination with cisplatin, at 5 µM, stronger effect = higher value",107%
same,inhibition,"[10]; BGB combo, at 5 µM",97.7%
same,inhibition,[10]; at 0.5 µM,36.1% (inactive)
same,inhibition,"[10]; cisplatin combo, at 5 µM",99.4%
same,inhibition,"[10]; measured here: with BGB IC20 combination, at 0.5 µM",24.9%
same,inhibition,"[10]; measured here: with cisplatin IC20 combination, at 0.5 µM",50.9%
same,inhibition,"[10]; single agent, at 5 µM",99.1%
same,inhibition,"[11]; BGB IC20 combo, at 0.005 µM",6.17%
same,inhibition,"[11]; BGB IC40 combo, at 0.005 µM",7.19%
same,inhibition,"[11]; BGB IC40 combo, at 0.05 µM",87.6%
same,inhibition,[11]; at 0.5 µM,-20.5% (inactive)
same,inhibition,"[11]; cisplatin combo, at 0.05 µM",87.3%
same,inhibition,"[11]; cisplatin combo, at 0.5 µM",-6.9%
same,inhibition,"[11]; cisplatin combo, at 5 µM",-44.2%
same,inhibition,"[11]; measured here: 5 uM single agent, at 5 µM",-34.3%
same,inhibition,[12]; at 0.5 µM,28.6% (inactive)
same,inhibition,"[12]; measured here: with BGB IC20, at 0.5 µM",18.8%
same,inhibition,"[12]; measured here: with BGB IC20, at 5 µM",95.5%
same,inhibition,"[12]; measured here: with cisplatin IC20, at 0.5 µM",33.4%
same,inhibition,"[12]; measured here: with cisplatin IC20, at 5 µM",99.7%
same,inhibition,"[12]; single agent, at 5 µM",97.7%
same,inhibition,[13]; at 0.5 µM,5.27% (inactive)
same,inhibition,"[13]; measured here: BGB combination, at 0.5 µM",-2.54%
same,inhibition,"[13]; measured here: BGB combination, at 5 µM",46.7%
same,inhibition,"[13]; measured here: cisplatin combination, at 0.5 µM",-2.21%
same,inhibition,"[13]; measured here: cisplatin combination, at 5 µM",47.8%
same,inhibition,[14]; at 0.5 µM,27.2% (inactive)
same,inhibition,"[14]; cisplatin combination, at 0.5 µM",48.8%
same,inhibition,"[14]; cisplatin combination, at 5 µM",101%
same,inhibition,"[14]; measured here: BGB IC40 combination 0.05 uM, at 0.05 µM",2.96%
same,inhibition,"[14]; single agent, at 5 µM",104%
same,inhibition,[15]; at 0.5 µM,31.7% (inactive)
same,inhibition,"[15]; cisplatin combo, at 5 µM",93.3%
same,inhibition,"[15]; measured here: BGB IC40 combination, at 0.05 µM",-8.02%
same,inhibition,"[15]; measured here: combination with cisplatin, at 0.5 µM",62.9%
same,inhibition,"[15]; single agent, at 5 µM",89%
